Measured values as given in PubChem BioAssay (NCI).
This is part of a sample that, as a whole, favours compounds with a hit. Of some 83,000 tested, about 20% had one in any assay.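 Growth was measured after 48 h exposure to one concentration of compound in 96-well plates. Values under 10 count as active.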 A number with no mark means an inactive call. Calls of active or inactive are those of the source.

Experiments:
Test in all cases: NCI-60 one-dose screen, 48 h (100 = growth as untreated, 0 = no growth, -100 = all killed)
Conditions in all cases: 10 µM unless noted
T-47D breast = system: T-47D breast
BT-549 breast = system: BT-549 breast
MDA-MB-435 melanoma = system: MDA-MB-435 melanoma
MCF7 breast = system: MCF7 breast
HCT-116 colon = system: HCT-116 colon
HCC-2998 colon = system: HCC-2998 colon
KM12 colon = system: KM12 colon
SW-620 colon = system: SW-620 colon

| SMILES | growth (T-47D breast) | growth (BT-549 breast) | growth (MDA-MB-435 melanoma) | growth (MCF7 breast) | growth (HCT-116 colon) | growth (HCC-2998 colon) | growth (KM12 colon) | growth (SW-620 colon) |
| --- | --- | --- | --- | --- | --- | --- | --- | --- |
| CN(C)CCCN=c1cc2c(=O)n(CCCN(C)C)c(=O)c3c(NCCCN(C)C)cc4c(O)n(CCCN(C)C)c(=O)c1c4c3-2 | -1.16% (active) | 37% | -52.8% (active) | 0.771% (active) | -29.7% (active) | 13.8% | 3.01% (active) | – |
| O=C1NCCc2c1noc2-c1ccccc1 | 89.3% | 97% | 106% | 92.9% | 88.3% | – | 103% | 109% |
| CCCCCc1c(C)[nH]c(/C=C2\N=C(c3ccc[nH]3)C=C2Oc2ccccc2)c1C | -61.1% [100 µM] (active) | -97.1% [100 µM] (active) | -34.4% [100 µM] (active) | -100% [100 µM] (active) | -4.84% [100 µM] (active) | -91.6% [100 µM] (active) | -81.7% [100 µM] (active) | – |
| COc1ccc(OC)c(CCn2cncc2-c2c[nH]c3cc(Br)ccc23)c1 | 6.48% (active) | 14.1% | 11.8% | 17.2% | 23.6% | – | 41.7% | 33.7% |
| Cc1cc(C)c2c(N)c3cccc(C)c3nc2n1 | -3.39% (active) | 0.0119% (active) | 2.84% (active) | 6.02% (active) | -39.4% (active) | -38.7% (active) | 6.37% (active) | – |
| Cc1ccc(S(=O)(=O)NCCN2c3nc4ccccc4cc3Sc3cc4ccccc4nc32)cc1 | 62.5% | 46.2% | 105% | 69% | 70.5% | 86.3% | 165% | – |
| COP(=O)(OC)C(c1ccccc1)(c1ccccc1)c1ccccc1 | 88.8% | 117% | 91.2% | 103% | 73.1% | 114% | 93.7% | – |
| CCN(CC)CCSc1ncnc2c1cnn2-c1ccc(S(N)(=O)=O)cc1 | 102% | 100% | 76.2% | 83.1% | 70.6% | – | 106% | 73.5% |
| O=c1c2ccccc2c2nccn2c2cc(Cl)ccc12 | 84.6% | 89% | 94.5% | 122% | 76.4% | 67.3% | 150% | – |
| CCN(CC)CCOCC[C@H]1CC[C@H]2[C@@H]3[C@H](C)Cc4cc(OS(N)(=O)=O)ccc4[C@H]3CC[C@]12C | -46.4% (active) | -53.4% (active) | -63.7% (active) | -63.1% (active) | -98.4% (active) | -92.7% (active) | -80.8% (active) | – |
| COP(=O)(OC)C(c1ccc(O)cc1)(c1ccc(O)cc1)c1ccc(O)cc1 | 104% | 133% | 118% | 109% | 82.7% | 127% | 113% | – |
| Cc1onc(-c2ccccc2Cl)c1C(=O)N[C@@H]1C(=O)N2[C@@H]1SC(C)(C)[C@@H]2C(=O)O | 98.1% | 100% | 107% | 101% | 101% | – | 108% | 110% |
| CC(=O)OCC(=O)[C@@]1(O)CC[C@H]2[C@@H]3CCC4=CC(=O)CC[C@]4(C)[C@@]3(F)[C@@H](O)C[C@@]21C | 109% | 103% | 115% | 87.3% | 106% | – | 109% | 98.3% |
| CC12CCC3C(=CCc4cc(O)ccc43)C1CCC2=O (configuration not stated) | 104% | 99.5% | 73% | 120% | 102% | 111% | 108% | – |
| CC(=O)c1ccc(NS(=O)(=O)c2ccc([N+](=O)[O-])cc2)cc1 | 86.3% | 102% | 122% | 99.3% | 102% | – | 111% | 108% |
| COCCCNS(=O)(=O)c1ncnc2nc[nH]c12 | 105% | 123% | 107% | 112% | 93.5% | 102% | 95.7% | – |
